Reference: PubChem BioAssay
Results with a measured potency or affinity are listed apart. Results filed as inconclusive are left out. Active and inactive are the calls of the source. Unless noted, how the calls were made is not given here.

Assays:
[1] = RMG-1 ovarian cancer cell viability loss – cherry-pick, dose response (AID 687029;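 active means signal drop whose fitted half-maximal concentration is at most twice the top valid dose, in every test run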;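 further: cells exposed to compound for 96 hours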)
[2] = CMV-driven luciferase expression suppression in HEK293 – cell-based, luminescence, dry powder, counter-screen for Pax8 inhibitor project, dose response (AID 743020;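 active means signal-lowering compounds whose fitted half-maximal concentration is at or below twice the top tested dose in every run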;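 further: HEK293 cells stably expressing the CMV luciferase reporter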)
[3] = general cell-killing toxicity readout – plate reader, dry powder samples, cytotoxicity control for PAX8 inhibitor project, dose response (AID 743021)
[4] = IGROV1 cell killing – plate reader, dry powder samples, PAX8 inhibitor project, dose response (AID 743043);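 further: more negative means fewer viable cells or more cytotoxicity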
[5] = OVCAR-3 cell viability loss – plate reader, dry powder samples, PAX8 inhibitor project, dose response (AID 743044); settings: max activity: at 35 µM, active compounds read low unless noted
[6] = toxicity toward immortalized ovarian surface epithelium – cell-based, plate reader, dry powder samples, cytotoxicity control for PAX8 inhibitor project, dose response (AID 743045);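 further: 0% = neutral control median and -100% = positive control median; more negative values mean more cell killing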
[7] = A2780 cell killing – plate reader, dry powder samples, cytotoxicity control, dose response (AID 743046);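 further: 0% = neutral control wells and -100% = cytotoxic reference compound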
[8] = OVCAR8 cell viability loss – plate reader, dry powder samples, PAX8 project, dose response (AID 743197)

Measured: max activity

COc1ccc(-c2ccc3c(c2)[C@@H]2[C@@H](CCN2C(=O)NC2CCCCC2)[C@H](CO)N3C)cc1
inactive: [1] | [2] | [3] | [4]

COc1ccc(CN(C)C[C@H]2Oc3ccc(NC(=O)Nc4ccc5c(c4)OCO5)cc3CC(=O)N([C@H](C)CO)C[C@H]2C)cc1
inactive: [1] | [2] | [3] | [4] | [5] -9.48% [at 18 µM, active compounds read low] | [6] | [7] | [8]

COc1cccc(S(=O)(=O)N(C)C[C@@H]2OCc3ccccc3-c3c(n(C)c4ccccc34)C(=O)N([C@H](C)CO)C[C@@H]2C)c1
inactive: [1] | [2] | [3] | [4] | [5] -14.8% | [6]

COc1ccc(S(=O)(=O)Nc2ccc3c(c2)CC(=O)N([C@@H](C)CO)C[C@@H](C)[C@@H](CN(C)Cc2ccc(-c4ccccc4)cc2)O3)cc1
inactive: [1] | [2] | [3] | [4] | [6]

CCCCCc1cc(=O)oc2c(C(CCN3CCCCC3)c3ccc4c(c3)OCO4)c(OC)cc(OC)c12 (stereo unspecified)
inactive: [1] | [2] | [3]

CC(C1CC1)N(Cc1ccccc1)C(=S)Nc1cccc(C(F)(F)F)c1 (stereo unspecified)
inactive: [1] | [2] | [3]

COc1ccc(CN(C)C[C@H]2OCCCC[C@H](C)Oc3ccc(NC(=O)Nc4ccc(C(F)(F)F)cc4)cc3C(=O)N([C@H](C)CO)C[C@@H]2C)cc1
inactive: [1] | [2] | [3] | [4] | [5] -28.6% [at 8 µM, active compounds read low] | [6] | [7] | [8]

O=S(=O)(c1ccccc1)N1CCCCN2[C@H](CO)[C@H](c3ccc(-c4ccccc4F)cc3)[C@H]2C1
inactive: [1] | [2] | [3] | [4] | [5] -5.95% | [6] | [7]

COc1ccc(S(=O)(=O)N(C)C[C@H]2Oc3ccc(NC(=O)Nc4ccc(C(F)(F)F)cc4)cc3C(=O)N([C@H](C)CO)C[C@@H]2C)cc1
inactive: [1] | [2] | [3]

C[C@@H]1CN([C@@H](C)CO)C(=O)c2cc(NC(=O)Nc3ccc(C(F)(F)F)cc3)ccc2O[C@@H](C)CCCCO[C@@H]1CN(C)CC1CCCCC1
inactive: [1] | [2] | [3] | [4] | [5] 15.9% | [6] | [7] | [8]

Cc1ccc(S(=O)(=O)Nc2cccc3c2O[C@@H](CN(C)Cc2ccc(Oc4ccccc4)cc2)[C@@H](C)CN([C@H](C)CO)C3=O)cc1
inactive: [1] | [2] | [3] | [4] | [5] 15.8% [at 1 µM, active compounds read low] | [6] | [7] | [8]

COc1ccc(C(=O)CN2C(=O)c3ccccc3S2(=O)=O)cc1
inactive: [1] | [2] | [3]

Cc1ccc(S(=O)(=O)Nc2ccc3c(c2)C(=O)N([C@H](C)CO)C[C@@H](C)[C@H](CN(C)Cc2ccc(C(F)(F)F)cc2)OCCCC[C@@H](C)O3)cc1
inactive: [1] | [2] | [3] | [4] | [5] 6.08% [at 0.5 µM, active compounds read low] | [6] | [7] | [8]

CCn1c2ccccc2c2cc(NC(=O)c3cc(OC)cc(OC)c3)ccc21
inactive: [1] | [2] | [3]

Cc1cc(C(=O)Nc2cccc3c2O[C@H](CN(C)Cc2ccc(Oc4ccccc4)cc2)[C@@H](C)CN([C@H](C)CO)C3=O)n(C)n1
inactive: [1] | [2] | [3] | [4] | [5] -26.8% [at 16 µM, active compounds read low] | [6] | [7]

Cc1ccc(S(=O)(=O)Nc2ccc3c(c2)C(=O)N([C@@H](C)CO)C[C@@H](C)[C@@H](CN(C)S(=O)(=O)c2ccc(Cl)cc2)OCCCC[C@@H](C)O3)cc1
inactive: [1] | [2] | [3] | [4] | [5] -15% | [6] | [8]

O=C1/C(=C/c2ccccc2)SC(=S)N1CC(=O)N1CCCCC1c1cccnc1 (stereo unspecified)
inactive: [1] | [2] | [3] | [4] | [5] | [6] | [7]

C[C@H](CO)N1C[C@H](C)[C@@H](CN(C)CC2CCCCC2)Oc2c(NC(=O)CCCCCC(=O)Nc3ccccc3N)cccc2C1=O
inactive: [1] | [2] | [3] | [4] | [5] 16% [at 1 µM, active compounds read low] | [6] | [7]

Oc1[nH]c2ccc(Br)cc2c1N=NC(=S)N1CCOCC1
inactive: [1] | [2] | [3]

Cc1ccc(S(=O)(=O)NCc2ccc(C(=O)N3CCN(c4ccc([N+](=O)[O-])cc4)CC3)cc2)cc1
inactive: [1] | [2] | [3]

CN1C(=O)/C(=C\C(=O)c2cccs2)c2ccccc21
inactive: [1] | [2] | [3]

Cn1nnnc1Sc1ncnc2scc(-c3ccc(Br)cc3)c12
inactive: [1] | [2] | [3]

C=C1C(=O)O[C@@H]2[C@H]1[C@@H](OC(=O)/C(C)=C/C)C/C(C)=C\C(=O)/C=C(\C)[C@@H]2O
inactive: [1] | [2] | [3]

COc1ccc(CC2C(=O)NC(C)C(=O)N(C)C3Cc4ccc(cc4)Oc4cc(ccc4O)CC(C(=O)NC(C)C(=O)NC(C)C(=O)N2C)N(C)C3=O)cc1 (stereo unspecified)
inactive: [1] | [2] | [3]

O=C(Nc1cccc(Cl)c1)Nc1nnc(CSCCOc2ccc(Cl)cc2)s1
inactive: [1] | [2] | [3] | [4]

C[C@@H]1CCCCO[C@@H](CN(C)Cc2ccc(Cl)c(Cl)c2)[C@H](C)CN([C@H](C)CO)C(=O)c2cc(NC(=O)Nc3ccc(C(F)(F)F)cc3)ccc2O1
inactive: [1] | [2] | [3] | [4] | [5] 52.8% [at 0.26 µM, active compounds read low] | [6] | [7] | [8]

COc1ccc(S(=O)(=O)Nc2ccc3c(c2)CC(=O)N([C@H](C)CO)C[C@H](C)[C@@H](CN(C)Cc2ccc(Cl)c(Cl)c2)O3)cc1
inactive: [1] | [2] | [3] | [4] | [5] 16.2% [at 16 µM, active compounds read low] | [6] | [7] | [8]

COc1cccc2c1C(=O)c1c(O)c3c(c(O)c1C2=O)CC(O)(C(C)=NNC(=O)c1ccc(Cl)c(Cl)c1)CC3OC1CC(N)C(O)C(C)O1 (stereo unspecified)
inactive: [1] | [2] | [3]

C[C@@H]1CN([C@H](C)CO)C(=O)c2cc(NC(=O)Nc3ccc(C(F)(F)F)cc3)ccc2O[C@@H](C)CCCCO[C@H]1CN(C)Cc1ccccc1
inactive: [1] | [2] | [3] | [4] | [5] 12% [at 30 µM, active compounds read low] | [6] | [7] | [8]

O=C(Nc1ccc(C(F)(F)F)cc1)Nc1ccc2c(c1)[C@H]1C[C@H](CC(=O)N3CCc4ccccc4C3)O[C@H](CO)[C@H]1O2
inactive: [1] | [2] | [3] | [4] | [5] 20.8% [at 0.5 µM, active compounds read low] | [6] | [8]

C[C@@H]1CN([C@@H](C)CO)S(=O)(=O)c2ccc(C#Cc3ccc(F)cc3)cc2O[C@@H]1CN(C)C(=O)NC1CCCCC1
inactive: [1] | [2] | [3] | [4] | [5] 23.4% [at 1 µM, active compounds read low] | [6] | [7] | [8]

C[C@@H]1CCCCO[C@H](CN(C)C(=O)Cc2ccccc2)[C@@H](C)CN([C@@H](C)CO)C(=O)c2cc(NC(=O)Nc3ccc(C(F)(F)F)cc3)ccc2O1
inactive: [1] | [2] | [3] | [4] | [6]

COc1ccc(S(=O)(=O)Nc2ccc3c(c2)C(=O)N([C@H](C)CO)C[C@@H](C)[C@H](CN(C)C(=O)Nc2ccc(C(F)(F)F)cc2)OCCCC[C@H](C)O3)cc1
inactive: [1] | [2] | [3] | [4] | [5] -37.1% | [6] | [8]

O=C(COC(=O)c1ccco1)Nc1cccc(S(=O)(=O)N2CCOCC2)c1
inactive: [1] | [2] | [3]

C[C@H](CO)N1C[C@H](C)[C@H](CN(C)Cc2ccc(-c3ccccc3)cc2)Oc2ccc(NS(=O)(=O)c3ccc(F)cc3)cc2CC1=O
inactive: [1] | [2] | [3] | [4] | [5] -42.4% | [6] | [7]

COc1ccc(S(=O)(=O)Nc2ccc3c(c2)C(=O)N([C@H](C)CO)C[C@H](C)[C@@H](CN(C)Cc2ccc(Cl)c(Cl)c2)OCCCC[C@@H](C)O3)cc1
inactive: [1] | [2] | [3] | [4] | [5] -37.4% [at 8 µM, active compounds read low] | [6] | [7] | [8]

CN1c2ccc(-c3ccccc3)cc2[C@H]2[C@H](CCN2C(=O)NC2CCCCC2)[C@@H]1CO
inactive: [1] | [2] | [3] | [4] | [7]

COc1cc(CNc2ncnc3c2ncn3[C@H]2CN(Cc3ccc(-c4ccccc4)cc3)C[C@@H](CO)O2)cc(OC)c1OC
inactive: [1] | [3]

Cc1cc(NC(=O)CCCS(=O)(=O)c2nc(-c3cccs3)cc(C(F)(F)F)n2)no1
inactive: [1] | [2] | [3] | [6]

Cc1ccc(S(=O)(=O)N(C)C[C@@H]2Oc3cc(C#Cc4ccncc4)ccc3S(=O)(=O)N([C@H](C)CO)C[C@H]2C)cc1
inactive: [1] | [2] | [3] | [4] | [6] | [7]
